Bioassay records deposited in PubChem by Broad Institute.
The list is not random: actives were taken first. Their share in the collection is about 2.2%.
EBV LMP1 NFkB – Epstein-Barr LMP1 NF-kappaB reporter inhibition; AID 504558; LMP1-induced NF-kappaB luciferase reporter cells, luminescence; inhibition, % at 12.5 µM; hit rate 0.69% among 350,000; in the data active = inhibition above about 41%; inconclusive = no clear call, values can overlap the other calls;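 also: 0% = neutral control wells and 100% = reference inhibitor control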
PGC1a acetyl inh – PGC1a acetylation modulation, inhibitor mode | hit rate 0.17% among 350,000 | inhibition, % at 15.6 µM | U2OS PGC1a acetylation, AlphaScreen anti-acetyl-lysine; with virally co-expressed GCN5 acetyltransferase;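 active = every replicate shows inhibition of at least 40%; inconclusive = mean inhibition at least 40% but some replicate below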;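 also: 0% = neutral control wells and 100% = positive control wells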
PAX8 reporter – inhibitors of PAX8 transcriptional activity in RMG-I cells. RMG-I TPO-luciferase reporter, SteadyGlo, 24 h. inhibition, % at 12.6 µM. hit rate 1.2% among 360,000. AID 652154;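 active = mean replicate inhibition at least 60% with every replicate also reaching 60%; inconclusive = only one of the two criteria is met; inactive = mean below 60% and not all replicates reaching 60%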;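 also: luciferase light reporting Pax8 driven TPO promoter activity; plate controls were median of neutral control wells for no effect and mitoxantrone controls for full effect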
LGR2 antag – inhibitors of bursicon-induced Drosophila LGR2 receptor cAMP signaling | AID 720647 | HEK293 LGR2, CRE-luciferase, bursicon-stimulated, 4 h | hit rate 0.35% among 380,000 | inhibition, % at 9.99 µM;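 active = drop in luminescence signal, shown as inhibition above about 50% in the replicate tests, limit read from the data, passing the limit was not always enough; inconclusive = probably only some replicates passing the limit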;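 also: agonist challenge used bursicon conditioned medium at about half maximal strength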
EWS-Fli inh – blocks EWS/Fli oncoprotein-driven transcription; A673 NR0B1-luciferase reporter, viability-normalised; inhibition, % at 12.6 µM; hit rate 0.67% among 350,000; AID 651661;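 active = mean inhibition of at least 50% after viability correction, with every replicate also passing that limit; inconclusive = mean reaches 50% but only one of two replicates passes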;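 also: firefly luciferase signal divided by Alamar Blue viability fluorescence both relative to DMSO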
MITF TRPM1 inh – reduces MITF-dependent TRPM1 promoter luciferase signal; SK-MEL-5 TRPM1 promoter luciferase, 24 h; inhibition, % at 12.5 µM; hit rate 0.83% among 330,000;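 active = mean inhibition across replicates of 60% or more, whatever share of single replicates reaches that level; inconclusive = some that reach 60%, reason not given; inactive = mean inhibition across replicates below 60%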
* = called active by the depositor; ? = inconclusive; · = not tested or not shown; ! = a repeat was not active.

SMILES	EBV LMP1 NFkB	PGC1a acetyl inh	PAX8 reporter	LGR2 antag	EWS-Fli inh	MITF TRPM1 inh
COC(=O)C1=C(C)N(Cc2ccc(C(F)(F)F)cc2)C(=NCc2ccccc2)NC1c1cccc(C(F)(F)F)c1 (configuration not stated)	·	·	?	7.6	34.0	·
COc1ccc(CN(C)C[C@@H]2OCCCC[C@H](C)Oc3ccc(NC(=O)Nc4cccc5ccccc45)cc3C(=O)N([C@H](C)CO)C[C@H]2C)cc1	·	8.6	79.6*	·	3.2	·
C[C@@H]1Cc2c(O)c(O)cc(O)c2C(=O)O1	-3.4	0.1	·	·	·	-3.0
Cc1nc2c(-c3ccc(F)cc3)cnn2c(N)c1-c1ccccc1	14.7	·	-22.0	64.0*	32.3	-1.2
O=C(C[C@@H]1CC[C@H]2[C@@H](COC[C@@H](O)CN2Cc2cccc(F)c2)O1)NCC1CCCCC1	·	-5.2	107.4*	1.5	0.1	·
Cc1ccc(Cl)cc1N1CCN(C(=O)c2noc(C(C)C)c2[N+](=O)[O-])CC1	-7.6	·	118.9*	9.1	56.2*	8.1
Cc1cc(=O)[nH]c2ccccc12	-4.2	-8.1	·	·	·	6.4
O=C1CCCn2cc(nn2)COC[C@@H](Cc2ccccc2)N1	·	·	-20.7	-3.9	4.8	·
C[C@@H]1CCCCO[C@@H](CN(C)Cc2ccc(C(F)(F)F)cc2)[C@@H](C)CN([C@@H](C)CO)C(=O)c2cc(NC(=O)Nc3ccc4c(c3)OCO4)ccc2O1	·	-16.5	52.3	15.7	-19.5	·
COc1ccc(CN(C)C[C@H]2Oc3ccc(NC(=O)CCC(F)(F)F)cc3CC(=O)N([C@@H](C)CO)C[C@H]2C)cc1	·	-16.8	21.5	-36.2	2.4	·
COc1ccc(-c2ccc3c(c2)[C@@H]2[C@@H](CCN2C(=O)C2CCCCC2)[C@H](CO)N3C)cc1	·	-12.2	92.7*	14.7	12.7	·
O=C(NC(=S)N1CCN(Cc2ccc3c(c2)OCO3)CC1)c1cccc(Br)c1	14.5	·	75.7*	-10.3	16.7	2.3
CCCNC(=O)[C@H]1[C@H](CO)[C@H]2Cn3c(ccc(-c4cccnc4)c3=O)[C@H]2N1CCC	·	·	-4.1	0.8	0.5	·
CCOC(=O)c1c(NC(C)=O)sc2c(OCC(O)CNC(C)(C)C)c(Br)ccc12 (configuration not stated)	-3.7	-36.0	32.4	10.1	·	71.9*
N=c1n(Cc2ccc(Cl)cc2)c2ccccc2n1CC(O)COc1ccccc1 (configuration not stated)	-51.2	·	55.7	83.3*	-15.2	94.0*
O=C(Cn1c2ccccc2c(=O)c2ccccc21)N/N=C/c1ccc(N2CCCC2)c([N+](=O)[O-])c1	14.2	·	7.7	-8.0	·	88.9*
N#C[C@H]1[C@@H](c2ccc(C#Cc3ccccc3F)cc2)[C@H](CO)N1C(=O)C1CCCC1	·	-28.9	·	5.5	32.3	·
Cc1ccc[n+](CC(=O)c2ccc(-c3ccccc3)cc2)c1	-1.9	-1.1	18.4	4.6	·	-1.8
COc1ccc2c3c([nH]c2c1)[C@H](CO)N(C(=O)C1CCCC1)CC31CN(C(=O)NC(C)C)C1	·	·	-0.6	6.9	-6.4	·
O=C(Nc1ccc(N2CCOCC2)cc1)c1cnsn1	76.7*	2.4	·	·	·	79.1*
C[C@@H]1CCCCO[C@@H](CN(C)CC2CCCCC2)[C@H](C)CN([C@H](C)CO)C(=O)c2cc(NC(=O)Nc3cccc4ccccc34)ccc2O1	·	-7.0	-13.6	10.2	90.0*	·
COc1ccc2c3c(n(C)c2c1)[C@@H](CO)N(Cc1ccccc1)CC31CCN(S(C)(=O)=O)CC1	·	·	·	-14.1	17.2	·
C[C@@H]1CCCCO[C@@H](CN(C)C(=O)Nc2ccc(C(F)(F)F)cc2)[C@H](C)CN([C@H](C)CO)C(=O)c2cc(NC(=O)Nc3ccccc3)ccc2O1	·	-10.8	63.5*	-27.8	-11.4	·
O=C(Cc1ccncc1)NCC[C@@H]1CC[C@H](NC(=O)C2CCCCC2)[C@@H](CO)O1	·	14.6	3.7	-9.3	-3.8	·
Fc1ccc2cnc(CCO[C@H]3CCCCO3)cc2c1	15.2	5.9	-45.7	54.0*	46.0	-37.6
SMILES	EBV LMP1 NFkB	PGC1a acetyl inh	PAX8 reporter	LGR2 antag	EWS-Fli inh	MITF TRPM1 inh
Cc1ccc(S(=O)(=O)Nc2ccc3c(c2)C(=O)N([C@H](C)CO)C[C@@H](C)[C@@H](CN(C)C(=O)Cc2ccccc2)OCCCC[C@@H](C)O3)cc1	·	-4.1	1.0	13.2	6.3	·
O=C(Cc1ccccn1)N[C@@H]1CC[C@@H](CCn2cc(-c3ccccc3)nn2)O[C@H]1CO	·	-133.0	99.2*	5.4	3.1	·
Cc1ccc(S(=O)(=O)Nc2cc(Cl)c(O)c3ncccc23)cc1	18.6	·	83.9*	33.7	-12.1	20.7
CCOc1ccc(-n2c(=S)sc3c(=O)[nH]c(SCC(=O)NCC4CCCO4)nc32)cc1 (configuration not stated)	-31.1	5.4	109.9*	10.4	1.0	-18.4
Cc1ccc(S(=O)(=O)Nc2ccc3c(c2)CC(=O)N([C@@H](C)CO)C[C@@H](C)[C@@H](CN(C)Cc2ccncc2)O3)cc1	·	6.3	0.1	9.2	5.9	·
COc1ccc(NC(=O)Nc2cccc3c2O[C@@H](CN(C)C(=O)NC2CCCCC2)[C@@H](C)CN([C@H](C)CO)C3=O)cc1	·	11.6	-8.4	2.0	-7.8	·
CCN(CC)CCN(C)Cc1nc(C(c2ccccc2)c2ccccc2)no1	-7.8	·	15.4	·	25.7	-4.0
CCC(=O)N(C)C[C@@H]1Oc2ncc(Br)cc2C(=O)N([C@@H](C)CO)C[C@@H]1C	·	15.9	·	-5.8	-20.3	·
Cc1cccc(CN2C(=O)/C(=C\c3ccc(C(=O)NCCN4CCOCC4)cc3)Sc3ccccc32)c1	5.6	5.6	·	·	·	-2.5
N=c1c2c(n(Cc3ccc(Cl)c(Cl)c3)c3c1CCC3)CCCC2	6.1	-22.2	·	·	·	70.7*
CCCCCCNC(=O)O[C@@]12CN(S(=O)(=O)c3ccc(C)cc3)C[C@]1(O)Cn1c(=O)n(CCCCCC)c(=O)n1C2	5.5	68.9*	-4.8	-9.1	11.7	·
O=C(COc1ccc(/C=N/NC(=O)c2cc3ccccc3o2)cc1Cl)Nc1ccccc1	-20.9	1.5	·	·	·	95.3*
COc1cccc(C#Cc2ccc([C@H]3[C@@H](C#N)N(C(=O)C4CCCC4)[C@@H]3CO)cc2)c1	·	·	·	22.4	0.6	·
c1ccc(OCCSc2nnc3sc4ccccc4n23)cc1	70.1*	-2.1	·	91.7*	59.7*	32.2
O=C1C(O)=CC(=C(c2ccccc2)c2ccccc2)c2ccccc21	8.3	22.5	23.3	-17.3	-21.7	61.3*
